Among all 360,000 compounds or so, about 25,000 (6.9%) were called active. Roughly 9% stayed inconclusive and do not appear here. Only a selection was taken, and actives are over-represented in it overall. Values without a mark were called inactive. Calls come from the whole dose curve; as a rule, active = well fitted inhibition curve with a large enough effect; inconclusive = small, poorly fitted or top-dose-only effect; inactive = flat fitted curve, though single readings scatter.
These molecules were tested against Luciferin 4-monooxygenase (Photinus pyralis) (UniProt P08659) (assay: qHTS profiling assay for firefly luciferase inhibitor/activator using purifed enzyme and Km concentrations of substrates (counterscreen for miR-21 project)). Conditions: purified FLuc, luminescence inhibition; series mostly up to 57.5 µM; activity change, negative = inhibition: at the top concentration.
Chain of Luciferin 4-monooxygenase (Photinus pyralis) (P08659 whole entry, looked up): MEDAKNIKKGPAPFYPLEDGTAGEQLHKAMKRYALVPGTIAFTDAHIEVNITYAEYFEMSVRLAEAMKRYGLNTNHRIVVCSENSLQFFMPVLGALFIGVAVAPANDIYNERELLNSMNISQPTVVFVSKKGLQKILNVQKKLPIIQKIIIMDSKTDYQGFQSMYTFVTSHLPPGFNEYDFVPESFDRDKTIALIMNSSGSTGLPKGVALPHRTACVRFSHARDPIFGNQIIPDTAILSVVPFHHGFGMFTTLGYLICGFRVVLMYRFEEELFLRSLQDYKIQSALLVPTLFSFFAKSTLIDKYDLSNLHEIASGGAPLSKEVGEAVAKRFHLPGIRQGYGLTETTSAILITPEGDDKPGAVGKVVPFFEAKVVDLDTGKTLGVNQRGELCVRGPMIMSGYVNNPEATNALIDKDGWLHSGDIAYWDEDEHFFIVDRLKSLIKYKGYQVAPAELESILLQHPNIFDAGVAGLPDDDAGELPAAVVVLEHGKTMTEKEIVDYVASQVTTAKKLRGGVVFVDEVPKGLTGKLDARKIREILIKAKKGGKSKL
Method in brief: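 Biochemical qHTS of compounds, final roughly 60 µM downward over six points, against 10 nM purified firefly luciferase using Km concentrations of substrates (10 uM D-luciferin, 10 uM ATP) in Tris acetate pH 7.5 buffer; luminescence output.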
Note: nearly all actives have a fitted effect of over 55% in size.
Potency is the fitted concentration of half-maximal effect.
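Throughout, for activity change, negative = inhibition: plate controls were vehicle for no effect and reference inhibitor for full effect.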

Structure (SMILES) | activity change, negative = inhibition [%] | Potency
COc1ccc(C2NC(=S)NC3=C2CCc2ccccc23)cc1OC (stereo not given) | 4.29 | 
COc1ccc(CC(=O)N2CC(=O)Nc3ccc(Br)cc3C2c2ccc(F)cc2)cc1OC (stereo not given) | 0.675 | 
N#CCc1ccc(OC(=O)c2cccnc2)cc1 | 0.653 | 
O=Cc1ccc(Oc2cccc(C(F)(F)F)c2)nc1 | -3.32 | 
O=C(NCc1ccco1)C(=O)c1cn(CC(=O)N2CCCCCC2)c2ccccc12 | -6.85 | 
Cc1cc(Nc2cccc(C(F)(F)F)c2)nc2ccc(NC(=O)c3ccc(=O)[nH]c3)cc12 | 1.3 | 
Cc1nnc2n1N=C(c1ccc3c(c1)NC(=O)CO3)CS2 | -2.33 | 
CCOc1ccc(C(=O)c2cn(Cc3ccccc3OC)c3ccc(F)cc3c2=O)cc1 | 0.01 | 
CC(C)(C)OC(=O)N[C@H](C(=O)OC(C)(C)C)c1ccc(Br)cc1 | 4.47 | 
Cc1cccc(NC(=O)N2CCC(CN3CCc4ccccc4C3)CC2)c1C | -0.966 | 
CSc1nc(-c2ccccc2Cl)nc2c1Cc1c(CO)cnc(C)c1O2 | -4.31 | 
CCCc1cc(-c2n[nH]c(=S)n2Cc2ccccc2)cs1 | -0.86 | 
CCOC(=O)c1sc(NC(=O)c2cc(S(=O)(=O)N3CCOCC3)ccc2C)nc1C | -0.843 | 
Cc1c(C)n2c(SCC(=O)N3CCCC3)nnc2[nH]c1=O | -1.87 | 
CC(=O)OCCN(CCCn1c(-c2ccncc2)nc2ccccc21)c1nc(-c2ccc(C)cc2)cs1 | 1.22 | 
CCCN1CN=C(NS(=O)(=O)c2ccc(NC(C)=O)cc2)NC1 | 0.883 | 
COc1ccccc1CNC(=O)CCn1c(=O)c2ccccc2n(CC(=O)Nc2ccc(Br)cc2F)c1=O | -1.36 | 
Cc1ccc(-c2nn3c(=O)cc(CN4CCN(S(=O)(=O)c5ccc(Cl)cc5)CC4)nc3s2)cc1 | -1.26 | 
O=C(N/N=C/c1ccc(Cl)c(Cl)c1)c1ccc2nc[nH]c2c1 |  | 13.5 µM (active)
COc1cccc(N2CCN(S(=O)(=O)c3ccc4c(c3)CCCN4C(C)=O)CC2)c1 | -5.49 | 
Nc1ccccc1SC(C[N+](=O)[O-])c1ccccc1 (stereo not given) |  | 10.7 µM (active)
COC(=O)c1ccc(OC(=O)c2cnccn2)cc1 | -6.6 | 

Structure (SMILES) | activity change, negative = inhibition [%] | Potency
Cn1cncc1COC(=O)c1ccc(Cl)cc1 | 1.25 | 
CN1CCN(C(CNC(=O)c2ccccc2F)c2ccc3c(c2)OCO3)CC1 (stereo not given) | -1.47 | 
Cc1ccc(NC(=O)c2cccc(S(=O)(=O)N3CCCc4ccccc43)c2)nc1 | 0.271 | 
CCN(CC)CCNC(=O)CN1N=C(c2ccc(OC)cc2)CCC1=O | 3.09 | 
COc1ccc(OC)c(NC(=O)CSC2=Nc3ccccc3C3=NC(CC(=O)NCc4ccc(F)cc4)C(=O)N23)c1 (stereo not given) | -11 | 
Cc1[nH]c2ccccc2c1SCC(=O)Nc1nccs1 |  | 23.9 µM (active)
COc1ccccc1N1CCN(CCCNC(=O)c2cnn(-c3ccccc3Cl)c2C2CCN(C(=O)OC(C)(C)C)CC2)CC1 | -6.1 | 
COc1ccc(NC(=O)c2ccco2)cc1NC(=O)COc1ccc(C)c(C)c1 | -0.508 | 
CC(C)(C)c1ccc(S(=O)(=O)N2CCN(C(=O)c3cc(-c4ccc(Br)cc4)n[nH]3)CC2)cc1 | 0.458 | 
COc1ccc(NC(=O)CCN2CCN(CCO)CC2)cc1 | -2.42 | 
Cc1cccc(-n2cnc(C(=O)Nc3cccnc3)c2)n1 |  | 10.7 µM (active)
CC(C)(C)C(=O)Nc1ccc(C(=O)N/N=C/c2ccccc2OC(=O)c2ccc(Cl)cc2Cl)cc1 | -12 | 
Cc1c(C(=O)N(C)C)sc2c1c(=O)n(-c1ccc(F)cc1)c(=O)n2CC(=O)N(C)c1ccccc1 | 0.935 | 
Cc1nc2ccn(Cc3cccs3)c(=O)c2cc1C(=O)NCc1ccc(Cl)cc1 | -0.0141 | 
COc1ccc(CCNC(=O)COC(=O)c2cc(=O)c3ccccc3o2)cc1 | 3.44 | 
CCOC(=O)c1c(C)[nH]c(C(=O)OCC(=O)N2CCCC2=O)c1C |  | 12 µM (active)
COc1cc(C(=O)N2C(=O)c3cccc(N)c3C2=O)cc(OC)c1OC | 2.66 | 
CCOc1ccccc1C(=O)Nc1ccc2c(c1)N(C)C(=O)c1ccccc1S2 | -8.56 | 
CCOC(=O)c1cnc(SCC(=O)Nc2ccccc2C(=O)OC)nc1N | -17.3 | 
O=P(O)(CN1CCCCC1)CN1CCCCC1 | 3.43 | 
COc1ccc(C(=O)OCC(=O)Nc2cccc(C(C)=O)c2)cc1OC | -4.57 | 
CCOc1ccc2nc(N3CCC(C(=O)Nc4cc(C)ccc4C)CC3)sc2c1 | -11.9 | 

Structure (SMILES) | activity change, negative = inhibition [%] | Potency
CCOc1ccc(Nc2nc3c(S(=O)(=O)c4cccc(Cl)c4)nnn3c3ccsc23)cc1 | -0.0358 | 
O=C(CN1C2=NCCN2c2ccccc21)c1cccs1 | 5.98 | 
COc1cccc(C(=O)c2sc3nc(-c4ccccc4)cc(C(F)(F)F)c3c2N)c1 | -0.554 | 
Cc1cc(=O)oc(C)c1C(=O)NC1CC(C)(C)NC(C)(C)C1 | 3.1 | 
COc1ccc(/C=C2\SC(=O)N(CCC(=O)NC3CCS(=O)(=O)C3)C2=O)cc1 (stereo not given) |  | 10.7 µM (active)
Cc1ccc(Cn2c(SCC(=O)N/N=C/c3ccccc3OCC(=O)O)nc3ccccc32)cc1 | -19.8 | 
COc1ccc(NC(=O)CCNS(=O)(=O)c2ccc3c(c2)CCCC(=O)N3)cc1Cl | -9.31 | 
Cc1ccc(Cn2c(CNC(=O)Cc3cccc(C)c3)nc3cccnc32)cc1 | 5.86 | 
Cc1cc2nn(-c3ccc(Cl)cc3)nc2cc1NC(=O)C(C)C |  | 0.379 µM (active)
CCOC(=O)c1c(NC(C)=O)sc2c(O)c(Br)ccc12 | 2.45 | 
COc1cc(/C=C2/C(=O)NN(c3cccc(Cl)c3)C2=O)cc(Br)c1O |  | 30.1 µM (active)
COc1cc(OC)cc(C(=O)NCCc2csc3nc(-c4ccccc4F)nn23)c1 | -7.94 | 
CC(C)(C)c1ccc(OC2=CS(=O)(=O)c3ccccc32)cc1 |  | 15.1 µM (active)
CCS(=O)(=O)C1=NSC2=NC(=O)/C(=C\c3cc(C)n(-c4cccc(OC)c4)c3C)C(=N)N21 |  | 6.75 µM (active)
COc1ccc(-c2nnc(SCc3cccnc3)o2)cc1 |  | 21.3 µM (active)
Cc1ccc(CSc2nc3ccsc3c(=O)n2CCC(C)C)cc1 | 1.43 | 
Cc1nn2c(=O)cc(COC(=O)c3cccc(NC(=O)COc4ccccc4Cl)c3)nc2s1 |  | 3.01 µM (active)
Cc1ccccc1NC(=O)c1cc(S(=O)(=O)N2CCOCC2)cs1 | -0.63 | 
O=C(NCC(O)c1ccc([N+](=O)[O-])cc1)C1CCCCC1 (stereo not given) | -1.1 | 
O=C(c1cc(COc2c(F)cccc2F)on1)N1CCSCC1 |  | 19 µM (active)
COc1cc(N=Cc2c(O)[nH]c3ccccc23)cc(OC)c1OC | -17.8 | 

From PubChem BioAssay AID588342 (National Center for Advancing Translational Sciences (NCATS), 2011)
